Results taken from PubChem BioAssay AID652104 (National Center for Advancing Translational Sciences (NCATS), 2013).
Out of some 410,000 compounds screened, about 7,200 (1.8%) were called active. Inconclusive results (about 7%) are left out. This excerpt belongs to a sample that is enriched for actives. Unmarked numbers belong to inactive results. Calls follow the shape of the dose curve; as a rule, active = well fitted activation curve with a large enough effect; inconclusive = small, poorly fitted or top-dose-only effect, or another doubt; inactive = no such curve, though single readings can be large or run the other way.

assay: qHTS of TDP-43 Inhibitors; conditions: TDP-43 expressing yeast growth rescue, BacTiter-Glo, 24 h; series mostly up to 46.1 µM; growth rescue (activation): at the top concentration; also: nearly all actives have a fitted effect of over 50% in size; as to growth rescue (activation): % of control where 0% means no effect
How it was run: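 Cell-based yeast growth screen: TDP-43 expression induced in galactose, inoculum OD600=0.02 after raffinose pregrowth to mid-log. Read-out BacTiter-Glo luminescence at 24 hr, 30 deg C; inhibition of toxicity seen as signal increase.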
Potency is read from the fitted curve at half-maximal effect.

Structure (SMILES)	growth rescue (activation)	Potency
CC1CN(C(=O)N2CCC(C(=O)NCc3ccco3)CC2)c2cc(Cl)ccc2O1 (centres undefined)	0%	
Cc1ccccc1OCc1ccc(-c2nc(C#N)c(N3CCCCC3)o2)o1	0.64%	
COC(=O)CSc1ncnc2c1cnn2-c1ccc(C)cc1C		17.8 µM (active)
COc1cc(C(=O)NCCc2csc3nc(-c4ccccc4C)nn23)cc(OC)c1OC		inactive
CCOC(=O)c1ccc(NC(=O)c2nc(SCc3ccc(F)cc3)ncc2Cl)cc1	2.94%	
Cn1c(=O)c(C(=O)Nc2ncccn2)c(O)c2ccccc21	-9.83%	
CSc1ncc(C(=O)NCc2ccccc2Cl)c(C(F)(F)F)n1	21.1%	
O=C1C2C3C=CC(C4CC34)C2C(=O)N1c1nccs1 (centres undefined)	21.6%	
O=C(Nc1ccc(OC(F)(F)F)cc1)c1cc2c(=O)n3ccccc3nc2s1	7.86%	
COc1cc(/C(=C/c2ccccc2)c2ccccc2)c2c(c1)oc1ccccc12	-12.2%	
Cc1nc(Cl)cc(N/N=C/c2ccccc2)n1		7.94 µM (active)
Cc1ccc(S(=O)(=O)NCC(=O)N2CCOCCOCCOCCOCC2)cc1	-6.52%	
Cc1ccc(CNC(=O)CCC(=O)N2CC(C)Sc3ccccc32)cc1 (centres undefined)	21.1%	
COc1ccc2c(Sc3ccc(C)cc3)c(C(=O)NC(C)c3ccccc3)[nH]c2c1 (centres undefined)	4.22%	
CCOC(=O)N1CCN(c2cc(C)c([N+](=O)[O-])cc2F)CC1	18.9%	
COc1ccc(C=C2CCC3C(CCCC34OCCO4)C2=O)cc1 (centres undefined)	0%	
CC(=O)Oc1ccc(-c2nc3c(C)cccc3c(=O)o2)cc1		12.6 µM (active)
COC[C@@H]1NS(=O)(=O)c2ccc(Br)cc2O[C@H]1c1ccccc1	7.89%	
O=C(Nc1ccc2nc(SCC(=O)N3CCc4ccccc43)sc2c1)c1ccccc1F	-12.6%	
O=S(=O)(c1cccc(C(F)(F)F)c1)N1c2ccccc2-n2cccc2C1c1cccnc1 (centres undefined)		25.1 µM (active)
O=C(c1ccc(C(F)(F)F)cc1)N1CCC(c2nc(-c3ccc(S(=O)(=O)N4CCCC4)cc3)no2)CC1	7.52%	
COc1ccc(-c2nn(CC(=O)Nc3ccccc3F)c3c2cnc2ccc(F)cc23)cc1	0%	
CC(=O)Nc1cc(C(=O)NCc2ccc(F)cc2)ccc1Sc1ccc(F)cc1		31.6 µM (active)
CC(C)CC(=O)NC(=S)NNC(=O)c1cccc([N+](=O)[O-])c1	-4.92% [at 9.22 µM]	
COC(=O)c1scc(-c2ccccc2)c1S(=O)(=O)Nc1ccccc1		12.6 µM (active)

Structure (SMILES)	growth rescue (activation)	Potency
CCOC(=O)CSc1nc2ccc(C)cc2n2cnnc12	0.643%	
CCN(CC)c1ccc(NC(=O)CN2C(=O)c3cccnc3Oc3ccc(Cl)cc32)c(C)c1	9.93%	
O=C(c1ccccc1)c1ccc(OC(=O)N2CCCC2)cc1		11.2 µM (active)
Cn1c(=O)c(C(=O)O)nn(-c2ccccc2)c1=O	6.32%	
N/C(=N\OC(=O)CCc1ccccc1)c1cccnc1	8.83%	
Cc1ccc(-c2nnc(SCc3ccccc3C)o2)cc1	14.3%	
CCOc1ccccc1C(=O)NC1(C(F)(F)F)NC(=O)N(CCc2ccc(OC)c(OC)c2)C1=O (centres undefined)	13.2%	
O=C(c1cccc2ccccc12)N1CCN(c2ccccc2F)CC1		12.6 µM (active)
COc1ccc(CNC(=O)c2cc3c(-c4ccccc4F)nn(C)c3s2)c(OC)c1	19.5%	
O=C(Nc1cccc(C(=O)O)c1)/C(=C\c1ccccc1)NC(=O)c1ccc(Br)o1	-9.24%	
COc1ccc(Nc2nc(NCc3ccco3)nc(N/N=C/c3ccccc3Cl)n2)cc1		17.8 µM (active)
COc1ccc(-c2cc(C(=O)N(C)Cc3ccccc3)c3ccccc3n2)cc1		14.1 µM (active)
Cc1ccccc1N1CC(C(=O)Nc2ccc3c(c2)OCO3)CC1=O (centres undefined)	-6.84%	
CS(=O)(=O)N(CC(=O)Nc1ccc(F)cc1)C1CCCCC1	14.6%	
COc1ccc(N(CC(=O)N2CCCCCC2)S(=O)(=O)c2ccccc2)cc1	-22.5%	
COC(=O)c1c(NC(=O)c2cc(=O)c3c(C)cc(C)cc3o2)sc2c1CCCC2	0%	
CCC(=O)N1CCc2cc(Br)cc(S(=O)(=O)CCC(=O)NCc3ccccc3OC)c21	2.93%	
Cc1ccc(-c2nc(CS(=O)(=O)CC(=O)NCc3ccccc3Cl)c(C)o2)cc1	14.5%	
Cc1ccc(CN2CCC(CNC(=O)c3cnn(-c4ccc(C)cc4)c3C3CCN(C(=O)OC(C)(C)C)CC3)CC2)cc1	-10.7%	
CC1(C(=O)NS(=O)(=O)c2ccccc2)CCN1C(=O)c1ccccc1 (centres undefined)	0.758%	
CCOCCCNC(=O)c1c(NC(=O)Cc2coc3c(C)c(C)ccc23)sc2c1CCC2	0%	
C=C(Br)Cn1c(CCCC)nc2ccccc21	7.28%	
Cc1nn(C)c2c1c(C(F)(F)F)cc(=O)n2C(C)C(=O)NCc1ccc(Cl)cc1 (centres undefined)	2.64%	
COc1ccc(NC(=O)N2CCCn3nc(C)cc32)cc1OC	16%	
Cc1cccc(-n2ccnc2SCC(=O)Nc2cccc3ccccc23)c1C		22.4 µM (active)

Structure (SMILES)	growth rescue (activation)	Potency
COc1cccc(Cn2c(CNS(=O)(=O)c3ccc(Cl)s3)nc3cccnc32)c1	18.7%	
COc1ccccc1CN1CCC(CNC(=O)c2cnn(-c3ccccc3Cl)c2C2CCN(C(=O)OC(C)(C)C)CC2)CC1	23.3%	
CCOc1ccc(NC(=O)c2cnn(-c3ccccc3)c2-n2cccc2)cc1	-9.72% [at 9.22 µM]	
CCCc1cc(=O)n2[nH]c(NCc3ccc(CC)cc3)nc2n1	7.91%	
CCS(=O)(=O)c1ncc(N(Cc2ccc(F)cc2)Cc2ccco2)c(C(=O)Nc2cc(C)ccc2C)n1	13%	
COCCNc1ncnc2c1c(-c1ccccc1)cn2-c1ccc(C)c(Cl)c1		12.6 µM (active)
Cc1c(Br)ccc(NC(=O)COc2ccccc2C(N)=O)c1C	10.9% [at 9.22 µM]	
COc1ccc(-n2ccn(CC(=O)Nc3ccc(C)c(C)c3)c(=O)c2=O)cc1OC	8.89%	
Cc1cccc(C(=O)N2CCc3cc(CNC(=O)Cc4ccc(F)cc4)ccc32)c1	20.6%	
CN(C)c1cccc(C(=O)Nc2nc3ccc(S(=O)(=O)NC(C)(C)C)cc3s2)c1	6.18% [at 9.22 µM]	
Cc1ccc(C)c(Cn2c(C(=O)O)c(CNCc3cccs3)c3ccccc32)c1	15.9%	
O=C(Nc1cccc(-c2nc3ccccc3o2)c1)c1cccc(Br)c1	-0.934%	
CCOc1ccc(N(Cc2ccccc2)C(=O)c2nc(SCC)ncc2Cl)cc1	-20.1%	
CCn1c2ccccc2c2cc(CC(N)=O)ccc21	7.64%	
Cc1ccc(-n2c(=O)c3cccnc3n2CC(=O)Nc2ccccc2C(F)(F)F)cc1C	21.9%	
COCCN(Cc1ccco1)C(=O)Cn1ncc2c([nH]c3ccccc32)c1=O	13%	
COc1cc(OC)c(OC)cc1/C=C/c1nc2cc3ccccc3cc2c(=O)n1-c1ccc(F)c(Cl)c1	21.1%	
C/C(=N\N)c1c(-c2ccccc2)c2cc(Br)ccc2[nH]c1=O	-15.3%	
Cc1cccc(CC(=O)Nc2cccc(-c3cn4cccnc4n3)c2)c1	1.61%	
Cc1nn(CC(=O)N2CCN(c3cccc(C(F)(F)F)c3)CC2)c(=O)c2cc3sccc3n12	7.26%	
CC1CN(C(=O)N2CCC(C(=O)NCc3cccs3)CC2)c2ccccc2O1 (centres undefined)	26.7%	
O=C(Nc1ccc(F)cc1F)c1cnn(-c2ccc(F)cc2)c1-n1cccc1	19.2%	
c1ccc(Nc2n[nH]nc2-c2ccccc2)cc1		12.6 µM (active)
CCOc1ccc(CNC(=O)c2ccc3c(c2)nnn3C2CCCC2)cc1	21.2%	
O=C(CSc1ccc(-c2ccc(-n3cccn3)cc2)nn1)Nc1ccc([N+](=O)[O-])cc1	12.4%	

Structure (SMILES)	growth rescue (activation)	Potency
CC(=O)c1nc2ccccc2n1Cc1ccccc1		11.2 µM (active)
Cc1ccc(Cl)cc1NC(=O)CCS(=O)(=O)c1ccc(Br)s1	12.3%	
CCCn1c2ccccc2c2cnn(CC(=O)NCC3CCN(Cc4ccc(C)cc4)CC3)c(=O)c21	-16.2%	
Cc1cc(Cl)ccc1OCc1nc(-c2ccncc2)no1		20 µM (active)
COc1ccc(/C=C/c2nc(C#N)c(NCc3ccc(F)cc3)o2)cc1OC	3.83%	
COc1ccccc1N1CCN(C(=O)c2cc3c(-c4ccc(Cl)cc4)nn(C)c3s2)CC1		35.5 µM (active)
CCN(CCCNC(=O)c1cc(Nc2ccc(OC)cc2)nc2ccccc12)c1cccc(C)c1	20.5%	
O=S1(=O)CC(N2CCC(Cc3ccccc3)CC2)CN1Cc1ccccc1 (centres undefined)	9.43%	
CCOC(=O)c1ccc(NC(=O)c2c(NCc3cccs3)sc3c2CCCC3)cc1	29.4%	
COc1ccc(CCNC(=O)C(=O)NCC(c2ccco2)S(=O)(=O)c2cccs2)cc1OC (centres undefined)	21.8%	
Cc1cc(-c2ccc(C)c(S(=O)(=O)N3c4ccccc4CC3C)c2)on1 (centres undefined)	-1.52%	
CCOC(=O)c1ccc(NC(=O)CCS(=O)(=O)c2ccc(C)cc2)cc1	0%	
Cc1c(CNC(C)c2ccccc2)c(C(=O)O)c(C)n1Cc1c(F)cccc1Cl (centres undefined)	-5.06%	
COc1ccc(C(=O)NC2CCCc3c2cnn3-c2cccc(C)c2C)c(OC)n1 (centres undefined)		15.8 µM (active)
Cc1cccc(C(=O)N2c3nc(-c4ccco4)nn3C3(CCCCC3)[C@@H]3CCCC[C@@H]32)c1	14.2%	
Cc1ccc2onc(CC(=O)N3CCN(c4ccc(Cl)cc4)CC3)c2c1		20 µM (active)
Cc1nnc(N2CCC(C(=O)Nc3ccc(F)cc3)CC2)c2nn(-c3ccc(Cl)cc3)c(C)c12	16%	
COc1ccc(-c2csc(-c3cccs3)n2)cc1OC		11.2 µM (active)
CCOc1ccc(-n2c(C)nc3c(cnn3-c3ccc(C)cc3)c2=O)cc1	17.3%	
Cc1cc(C)cc(NC(=O)Cn2nc(N3CCN(c4ccccc4)CC3)ccc2=O)c1	20.2%	
CC(=O)N1CCCc2cc(S(=O)(=O)Nc3ccc(Cl)cc3F)ccc21	26.2%	
CC(=O)c1ccc(NC(=O)c2nc3nc(C)cc(C(F)F)n3n2)cc1	21.4%	
COc1ccc(CN2CCc3nc(Nc4ccccc4)ncc3C2)c(OC)c1OC	9.73%	
COc1ccc(CCn2cc3c(c2-c2ccc(Br)cc2)c(=O)n(C)c(=O)n3C)cc1OC	2.32%	
